Our source for the Potency and activity change, negative = inhibition values is PubChem BioAssay (NCATS).

Inconclusive results are not listed. A number with no mark means an inactive call. The source made the active and inactive calls. The call rests on the fitted dose curve; in most records, active means well fitted curve in the direction sought with a large enough effect; inconclusive means small, poorly fitted or top-dose-only effect, or another doubt; inactive means no such curve, though single readings can be large; an effect the other way counts as inactive or inconclusive.

Assay [1] addresses Aldehyde dehydrogenase, mitochondrial (Homo sapiens) (UniProt P05091). As to the kind of experiment: qHTS for Inhibitors of the Aldehyde Dehydrogenase Family (ALDH2) Primary screen (AID 2061308).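 Further: plate controls were vehicle for no effect and reference inhibitor for full effect; nearly all actives have a fitted effect of over 55% in size.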 A general note: qHTS replaces the single test concentration by a dilution series.
For assay [2], the target named is Retinaldehyde dehydrogenase 3 (Homo sapiens) (UniProt P47895). The experiment in a line: qHTS for Inhibitors of the Aldehyde Dehydrogenase Family (ALDH1A3) Primary screen (AID 2061315).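 Further: plate controls were DMSO vehicle for no effect and reference inhibitor for full effect.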

With `C[C@@H]1COCCN1c1cc(C2(S(C)(=O)=O)CC2)nc(-c2cccc3[nH]ccc23)n1`, the Potency entry in assay [1] and in assay [2] was “inactive” throughout.

In the case of `Cc1ccc(S(=O)(=O)Nc2cnccc2C(=O)Nc2cccc3ccccc23)cc1`, the Potency entry in assay [1] and in assay [2] was “inactive” in each case.

For `CC(=O)O[C@@H]1C[C@]2(C)[C@@]3(CCC4[C@@]5(C)CC[C@H](O[C@@H]6O[C@H](C(=O)O)[C@@H](O)[C@H](O[C@@H]7O[C@H](CO)[C@H](O)[C@H](O)[C@H]7O[C@@H]7O[C@@H](C)[C@H](O)[C@@H](O)[C@H]7O[C@@H]7OC[C@](O)(CO)[C@H]7O)[C@H]6O[C@@H]6O[C@H](CO)[C@H](O)[C@H](O)[C@H]6O)C(C)(C)C5CC[C@]42C)O[C@@H](O)[C@]12C3CC(C)(C)[C@@H](OC(=O)/C=C/c1ccc(O)c(O)c1)[C@@H]2OC(=O)/C=C/c1ccccc1` (some centres not stated), the activity change, negative = inhibition was 3.11% [at 11.2 µM] in assay [1] and 17.4% [at 11.2 µM] in assay [2].

On to `O=C(Nc1nnc(-c2ccncc2)s1)Nc1ccc(Cl)cc1Cl`, for which the Potency entry in assay [1] and in assay [2] was “inactive” throughout.

In the case of `Cc1cn2c(-c3cn[nH]c3)cnc2c(Nc2ccc(C(=O)N3CCNCC3)cc2F)n1`, the Potency result in assay [1] and in assay [2] was “inactive” in each case.

On to `CCCCCn1ncc2c3sc(C)cc3n(C)c2c1=O`, for which the Potency entry in assay [1] and in assay [2] was “inactive” each time.

Take `O=C1CCCC2=C1C1(CCSC1)N=C(Nc1nc3ccccc3o1)N2` (configuration not stated): the Potency entry in assay [1] and in assay [2] was “inactive” in each case.

With `Cc1cc(-c2cc(O)ccc2Cl)cc2nnc(Nc3ccc(OCCN4CCCC4)cc3)nc12`, the Potency entry in assay [1] and in assay [2] was “inactive” throughout.

For the compound `NCc1ccc(Nc2ncc(F)c(Nc3ccccc3)n2)cc1`, the Potency entry in assay [1] and in assay [2] was “inactive” each time.

`CC(C)c1ccccc1-c1ncc(N)c(NCc2ccc(-c3cccnc3)cc2)n1`: the Potency entry in assay [1] and in assay [2] was “inactive” throughout.

For `Cc1ccc(NS(=O)(=O)c2cccc(C(=O)O)c2)cc1C`, the Potency entry in assay [1] and in assay [2] was “inactive” throughout.

Take `COc1ccc(S(=O)(=O)N2CCN(S(=O)(=O)c3c(F)cccc3F)CC2)cc1`: the Potency result in assay [1] and in assay [2] was “inactive” each time.

Take `COc1ccc(-c2nnc3n2N=C(c2cc(OC)ccc2OC)CS3)c(OC)c1`: the Potency entry in assay [1] and in assay [2] was “inactive” each time.

In the case of `Cn1c(SCC(=O)c2cc3ccccc3o2)nnc1-c1ccccc1`, the Potency entry in assay [1] and in assay [2] was “inactive” throughout.

`CN1CCC(c2cn(C)c3ccc(OS(=O)(=O)c4c(F)cccc4F)cc23)CC1`: the Potency result in assay [1] and in assay [2] was “inactive” throughout.

As to `C/C=C(/C)C(=O)O[C@H]1C=C(CO)C(=O)[C@H](OC(=O)/C(C)=C/CO)[C@H]1C(C)C`, the Potency entry in assay [1] and in assay [2] was “inactive” throughout.

As to `O=C1CCCC2=C1C(c1cccnc1)N=C(Nc1nc3ccccc3o1)N2` (configuration not stated), the Potency entry in assay [1] and in assay [2] was “inactive” each time.

For the compound `COc1ccc2c(c1)Oc1ncn(CCN3CCOCC3)c(=N)c1C2c1ccc(OC)c(OC)c1` (configuration not stated), the Potency entry in assay [1] and in assay [2] was “inactive” in each case.

For `Cc1ccc2c(c1)/C(=C\c1cc(Cl)c(O)c(Cl)c1)C(=O)N2`, the Potency result in assay [1] and in assay [2] was “inactive” each time.

As for `COc1cc(Nc2nc(-c3ccncc3)nc3ccccc23)ccc1Cl`, the Potency entry in assay [1] and in assay [2] was “inactive” throughout.

With `CC1=CC(=O)CC(C)(C)C1CCC(C)OC1OC(COC(=O)c2cc(O)c(O)c(O)c2)C(O)C(O)C1O` (configuration not stated), the Potency result in assay [1] and in assay [2] was “inactive” in each case.

Consider `COc1cc(-c2ccc3ncnc(NCCc4cnc[nH]4)c3c2)cc(OC)c1OC`, for which the Potency result in assay [1] and in assay [2] was “inactive” each time.

For `O=C(Nc1cc(C(F)(F)F)ccc1Cl)[C@H](O)CCc1ccccc1`, the Potency result in assay [1] and in assay [2] was “inactive” each time.

For the compound `CCCCNc1nc(C)nc2c1nc(-c1ccccc1)n2CC(C)(C)CN(C)C`, the Potency result in assay [1] and in assay [2] was “inactive” throughout.

As to `COc1ccc(C(=O)NCC(=O)OC(C(=O)Nc2cc(C(F)(F)F)ccc2Cl)c2ccccc2)cc1OC` (configuration not stated), the Potency result in assay [1] and in assay [2] was “inactive” in each case.

`O=S(=O)(c1cccc(O)c1)N1CCN(S(=O)(=O)c2c(F)cccc2F)CC1`: the Potency result in assay [1] and in assay [2] was “inactive” each time.

As to `CC(=O)c1c(C)[nH]c(C(=O)Nc2ccc(OCCCN(C)C)c(S(=O)(=O)Nc3ccc(Br)cc3)c2)c1C`, the Potency entry in assay [1] and in assay [2] was “inactive” throughout.

Consider `O=C1CCc2cc(S(=O)(=O)Nc3ccccc3F)ccc2N1`, for which the Potency entry in assay [1] and in assay [2] was “inactive” each time.

Turning to `COc1cccc(-c2ccc(=O)n(CC(=O)NCCc3ccccc3)n2)c1`, the Potency result in assay [1] and in assay [2] was “inactive” each time.

For `O=C(Nc1ccc(Cl)c([N+](=O)[O-])c1)Nc1nnc(C2CCCCC2)s1`, the Potency entry in assay [1] and in assay [2] was “inactive” in each case.

Turning to `O=C(Nc1ncc(Cc2ccc(C(F)(F)F)cc2)s1)c1cccc(-c2ccccc2)c1`, the Potency entry in assay [1] and in assay [2] was “inactive” in each case.

For `CCN1CCCC1Cn1c(-c2ccccc2)nc2c(NC3CCCCC3)nc(C)nc21` (configuration not stated), the Potency entry in assay [1] and in assay [2] was “inactive” in each case.

For the compound `NC(=O)C1CCN(c2nnc(-c3ccc4c(c3)OCCCO4)s2)CC1`, the Potency entry in assay [1] and in assay [2] was “inactive” in each case.

Turning to `O=C(Nc1ccc2c(c1)OCCO2)c1ccc(-c2nc3ccccc3[nH]2)cc1`, the Potency entry in assay [1] and in assay [2] was “inactive” throughout.

For the compound `CC(C)c1ccccc1-c1nc(NCc2ccc(-c3cccnc3)cc2)c2occc2n1`, the Potency entry in assay [1] and in assay [2] was “inactive” throughout.

With `O=C(Nc1ccc(F)c(C(F)(F)F)c1)Nc1ccc(-c2ccncc2)s1`, the Potency result in assay [1] and in assay [2] was “inactive” throughout.

`Cc1noc(C)c1-c1ccc2ncnc(NCc3ccc(Br)cc3)c2c1`: the Potency result in assay [1] and in assay [2] was “inactive” throughout.

With `COc1ccccc1-c1nnc2n1N=C(c1c(OC)cccc1OC)CS2`, the Potency entry in assay [1] and in assay [2] was “inactive” each time.

For the compound `CCn1cnc2c(NCc3cccnc3)nc(C#N)nc21`, the Potency result in assay [1] and in assay [2] was “inactive” each time.

As for `O=C(Cn1cc(CNC(=O)c2ccccc2)nn1)Nc1cc(C(F)(F)F)ccc1Cl`, the Potency result in assay [1] and in assay [2] was “inactive” each time.

With `CCOC(=O)c1cc2c([nH]1)CCCC2=O`, the Potency result in assay [1] and in assay [2] was “inactive” in each case.
